The list is not random: actives were taken first. Their share in the collection is about 19%.
HT1080 IDH1KD tx: kills HT-1080 cells with IDH1 knockdown. HT-1080 IDH1 knockdown viability, ATP luminescence, 48 h. Potency, µM (top dose mostly 46.1 µM), for the others: top-dose activity, negative = toxicity, actives largely listed as cytotoxic. 360,000 compounds, 2% hits. AID 686971;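 further: potency means the concentration at half of the fitted maximal effect; 0% = DMSO wells and -100% = cell-free medium wells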
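Knockdown cells (IDH1KD HT-1080) received compounds 2 h after plating at 750 cells/well and were kept 48 h at 37 °C in 5% FBS RPMI. A CellTiter-Glo luminescence read gave % activity for curve fitting.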
ELG1 repair inh: ELG1-dependent DNA repair inhibition; HEK293T ELG1-luciferase reporter, luminescence, 16 h; DNA damage induced by 5-fluorouridine; Potency, µM (highest dose often 46.1 µM), without a hit: at the top dose activity change, negative = inhibition, actives largely listed as inhibitors; 330,000 compounds, 2.3% hits; AID 504467; further: potency means the concentration at half of the fitted maximal effect; nearly all actives have a fitted effect of over 55% in size
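Quantitative HTS, concentration-response format. 2,000 cells/well co-treated with 5-fluorouridine and compound, 16 hr in 5% CO2 at 37 °C; ONE-Glo luminescence read after 30 min.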
TDP1 cell CPT: DT40-hTDP1 cell growth loss with CPT; AID 686979; Potency, µM (highest dose often 46.2 µM), inactives show top-dose activity change, negative = growth inhibition, hits mostly inhibitors; 420,000 compounds, 12% hits; chicken DT40 Tdp1-/-;hTDP1 cells + 20 nM CPT, ATP luminescence, 48 h; further: potency means the concentration at half of the fitted maximal effect; nearly all actives have a fitted effect of over 55% in size
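Chicken DT40 Tdp1-/- cells stably complemented with human TDP1 were seeded at 400 cells/well in medium containing 20 nM camptothecin, exposed to pin-transferred compounds, and grown at 37 °C for at least 48 hr. Viability was read as ATP luminescence.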
DT40 TDP1 no CPT: qHTS for Inhibitors of human tyrosyl-DNA phosphodiesterase 1 (TDP1): qHTS in cells in absence of CPT; DT40 Tdp1-/- hTDP1 cells, no CPT, ATP luminescence, 48 h; AID 686978, 2013; 420,000 compounds, 15% hits; Potency, µM (highest dose often 46.2 µM), for inactives: top-dose activity change, negative = growth inhibition, usual class: inhibitors; further: potency means the concentration at half of the fitted maximal effect; nearly all actives have a fitted effect of over 55% in size
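DT40 Tdp1-/-;hTDP1 cells, no CPT (DMSO vehicle only), 400 cells/well; compounds pin-transferred; ≥48 hr, 37 °C; CellTiter-Glo 30 min RT dark, luminescence read.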
HT1080NT lethal: kills 2HG-producing HT-1080-NT fibrosarcoma cells. HT-1080-NT fibrosarcoma viability, CellTiter-Glo ATP luminescence, 48 h. Potency, µM (top dose mostly 46.1 µM), for the others: top-dose activity, negative = less viability, actives largely listed as cytotoxic. 360,000 compounds, 1.6% hits;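 further: NT is the 2HG producing partner of a matched IDH1 knockdown line; potency means the concentration at half of the fitted maximal effect; 0% = DMSO-treated cells and -100% = media-only wells without cells; nearly all actives have a fitted effect of over 55% in size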
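Luminescent CellTiter-Glo readout after 48 hours of compound exposure at 37 degrees C defined viability of HT-1080-NT cells. Activity was normalized to DMSO wells and cell-free media wells; concentration-response curves were fitted and assigned curve classes.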
IL1B secr inh: blocks inflammasome-driven IL-1 beta release. THP-1 LPS/ATP IL-1B secretion, AlphaLISA, 16 h; hits give low values. activity change, % at 57.5 µM. 360,000 compounds, 4.7% hits. AID 743279; in the data active means activity change below about -50%; inconclusive means mostly about -30% to -49%
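THP-1 cells pretreated 1 hr with compounds (up to 57.5 uM final), then stimulated with LPS (250 ng/mL final) plus ATP (1.25 mM final); secreted IL-1B measured by AlphaLISA after 16 hr, decreased signal indicating inhibition.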
* hit, by the source's call; u = inconclusive; x = no result shown; ! = a repeat was not active; [ ] = remark or other dose. Unless noted, the call rests on the fitted dose curve; in most records, active means well fitted curve in the direction sought with a large enough effect; inconclusive means small, poorly fitted or top-dose-only effect, or another doubt; inactive means no such curve, though single readings can be large; an effect the other way counts as inactive or inconclusive. Unless noted, on the % scale 0 is the no-effect control and ±100 the full control effect.

SMILES	HT1080 IDH1KD tx	ELG1 repair inh	TDP1 cell CPT	DT40 TDP1 no CPT	HT1080NT lethal	IL1B secr inh
O=C(COc1ccc(S(=O)(=O)N2CCCC2)cc1)N1CCCC1	-8%	9%	-10%	9%	-11%	22
CCN(C[C@H]1N[C@@](CC)(C(=O)OC)[C@H]2C(=O)N(Cc3ccccc3)C(=O)[C@@H]12)C(C)=O	2%	u	-7%	-1%	0%	15
COc1ccc(N(C)S(=O)(=O)c2ccc3c(c2)n(C)c(=O)c(=O)n3C)cc1	x	x	-5%	-7%	x	x
CC(C)(C)OC(=O)N[C@@H](Cc1ccccc1)C(=O)N[C@@H](CO)[C@H](O)[C@@H]1C[C@@H]1C(=O)NC1CCCCC1	12%	8%	-18%	-18%	9%	-4
CC1(C)COCN1S(=O)(=O)c1ccc(C(=O)Nc2nnc(-c3ccc(Cl)s3)o2)cc1	2.8µM*	u	4µM*	4.5µM*	u	61
CCOC(=O)c1sc(NC(=O)c2ccc(S(=O)(=O)N(CC)CC)cc2)nc1C	0%	u	-7%	-25%	4%	4
COc1ccccc1NC(=O)Nc1ccc(CC#N)cc1	1%	u	-12%	-23%	-4%	u
CSc1nc(N)nc2c1ncn2CC(=O)N[C@H](CO)Cc1c[nH]c2ccccc12	3%	-4%	-22%	u	0%	23
CCOC(=O)c1c(N2C(=O)C3C4C=CC(O4)C3C2=O)sc2c1CCCC2 (stereo not drawn)	-16%	x	8.2µM*	16µM*	-19%	-13
O=C(NNC(=O)C1CC(c2cccs2)=NO1)Nc1ccc(Cl)cc1 (stereo not drawn)	8%	4%	-9%	-4%	11%	-1
Cc1cc(NC(=O)CCC(=O)N(CC(=O)NC2CCCC2)c2ccc(C(C)C)cc2)no1	-20%	15%	u	u	-16%	-10
CCOC(=O)c1ccc(S(=O)(=O)N2CCN(c3nc(-c4ccccc4)nc4ccccc34)CC2)cc1	x	x	20%	-5%	x	x
COc1ccc(CNC(=O)CCC(=O)N2CC3CCCN3c3ccccc32)c(OC)c1 (stereo not drawn)	x	x	18µM*	21µM*	x	x
NC(=O)CC(NC(=O)c1ccccc1)c1ccc(NCC2CC2)c([N+](=O)[O-])c1 (stereo not drawn)	-1%	-3%	23µM*	u	6%	0
COc1ccc(CNC(=O)c2ccc3c(=O)n(-c4ccccc4)c(=O)[nH]c3c2)cc1	16%	1%	8%	-7%	27%	14
CC(=O)c1c(C)[nH]c(C(=O)OCc2ccc(F)cc2Cl)c1C	-13%	9.2µM*	15µM*	13µM*	-1%	26
COCCn1c(=O)cnc2cnc(Oc3ccccc3)nc21	x	x	u	-20%	x	x
COc1cccc(CNC(=O)Cc2ccc(-n3c(=O)[nH]c4ccccc4c3=O)cc2)c1	u	-13%	4.6µM*	3.3µM*	u	24
Cc1ccc(CNC(=O)CSc2nc3n[nH]c(C)c3c(=N)n2-c2ccccc2Cl)cc1	x	x	18µM*	23µM*	x	x
Cn1nccc1C(=O)N1CCCC(C(=O)c2cccc3ccccc23)C1 (stereo not drawn)	-10%	-6%	u	23µM*	u	-14
CC(C)Oc1ccc(C(=O)CCN2CCOCC2)cc1	-10%	x	3.3µM*	3.7µM*	-22%	1
O=C1NC(c2cccc(Cl)c2)Oc2ccccc21 (stereo not drawn)	18%	u	1%	4%	10%	-8
O=C(NCCc1ccc2c(c1)OCCO2)c1cccc(S(=O)(=O)N2CCCC2)c1	-2%	-4%	u	u	-1%	15
COC(=O)c1ccccc1NC(=O)CCCn1nc([N+](=O)[O-])c(Br)c1C	1%	9%	15µM*	-20%	-4%	21
N#C/C(C(=O)NCc1ccccc1)=C1/N=C(NC(=O)c2cccs2)c2ccccc21	-5%	u	16µM*	10µM*	-11%	15
SMILES	HT1080 IDH1KD tx	ELG1 repair inh	TDP1 cell CPT	DT40 TDP1 no CPT	HT1080NT lethal	IL1B secr inh
Cn1c(=O)c2c(nc(CN3CCC(C(N)=O)CC3)n2Cc2ccccc2F)n(C)c1=O	1%	1%	-6%	3%	-1%	29
COc1ccc(C(=O)NC(C)CCc2ccccc2)cc1 (stereo not drawn)	14%	u	-6%	-10%	10%	-1
OC1CCCN(CC(O)COC(c2ccc(F)cc2)c2ccc(F)cc2)C1 (stereo not drawn)	-18%	6%	-30%	-24%	u	u
Cc1ccc2[nH]c(=O)c(CN(c3cccc(C)c3C)S(=O)(=O)c3ccccc3)cc2c1	u	-14%	16µM*	5.8µM*	22%	5
COc1ccc(-n2ccnc2CN2CCCC(CO)(Cc3cccc(OC)c3)C2)cc1 (stereo not drawn)	-5%	-21%	u	26µM*	-24%	2
CCCCC[C@@H](C)N1C[C@H](COCc2ccccc2)Oc2cc(N3CC[C@@H](O)C3)ccc2S1(=O)=O	u	x	u	21µM*	u	-13
CC(=O)[C@H]1CC[C@H]2[C@@H]3C=CC4=CC(=O)CC[C@@]4(C)[C@@H]3CC[C@]12C	3%	1%	15µM*!	13µM*	18%	3
CNC(CC(=O)O)C(=O)O (stereo not drawn)	x	x	10%	0%	x	x
COc1ccc(Cl)cc1NC(=O)Cn1c(=O)c(-c2ccccc2NC(C)=O)nc2ccccc21	x	x	13µM*	15µM*	x	x
O=C(NCCc1csc(-c2cccnc2)n1)c1ccccc1	14%	-5%	-18%	-28%	0%	-1
O=C(NC1CC2CCCC(C1)N2Cc1ccco1)NC12CC3CC(CC(C3)C1)C2 (stereo not drawn)	4%	-2%	21µM*	18µM*	-1%	-4
COc1ccc(CN2CCN(CCc3ccccc3)C(CCO)C2)c(O)c1 (stereo not drawn)	0%	4%	-11%	-14%	-2%	27
O=C(CSc1nnc(CNC(=O)C23CC4CC(CC(C4)C2)C3)n1-c1ccccc1)Nc1ccccc1	-3%	-12%	u	u	-3%	15
CCOC(=O)C1=C(COC(=O)CCCOc2ccccc2)NC(=O)NC1C (stereo not drawn)	2%	10%	10%	-2%	7%	19
O=C(OCc1c(-c2ccccc2)ncc2ccccc12)c1ccco1	-3%	u	u	-28%	0%	-12
CCCSc1nnc(Sc2nnnn2-c2ccccc2)s1	23µM*	0%	4.6µM*	2.9µM*	16µM*	-62*
CN(C)c1ccc(C(=S)N2CCN(c3ccc([N+](=O)[O-])cc3)CC2)cc1	-18%	-16%	15µM*	21µM*	-14%	-22
COC(=O)C[C@@H]1C=C[C@@H](NS(=O)(=O)c2ccccc2OC)[C@@H](CO)O1	8%	x	3%	11%	28%	35

Screens: PubChem, National Center for Advancing Translational Sciences (NCATS)
